Fam108B inh: mouse Fam108B serine hydrolase inhibitors, primary screen, counter-screen for RBBP9 inhibitor project, biochemical, fluorescence polarization | recombinant Fam108B, FP-Rh probe fluorescence polarization | inhibition, % at 9.51 µM | 300,000 compounds, 0.33% hits;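 active = inhibition above the screen mean inhibition plus 3 SD, computed separately per campaign, cut at about 18% in these data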;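 also: inhibitors lower polarization as less probe binds the enzyme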
LYPLA1 counter: LYPLA1 inhibitors, primary screen, counter-screen for PME1 inhibitor project, biochemical, fluorescence polarization, FP-Rh probe ABPP. inhibition, % at 5.9 µM. 320,000 compounds, 0.16% hits. recombinant LYPLA1. Acyl-protein thioesterase 1 (Homo sapiens), O75608;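 active = inhibition above the mean of all tested compounds plus 3 SD, set per campaign, cut at about 14% in these data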;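 also: inhibitors block serine hydrolase probe labeling of LYPLA1 so polarization falls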
Target sequence (O75608 whole entry, looked up): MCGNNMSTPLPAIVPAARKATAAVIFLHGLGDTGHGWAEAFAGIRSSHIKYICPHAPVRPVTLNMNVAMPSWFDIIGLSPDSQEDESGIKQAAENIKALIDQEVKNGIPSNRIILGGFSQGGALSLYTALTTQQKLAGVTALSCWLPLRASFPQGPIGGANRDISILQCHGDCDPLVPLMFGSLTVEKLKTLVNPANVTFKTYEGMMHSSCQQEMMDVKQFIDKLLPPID
LYPLA2 inh: LYPLA2 inhibitors, primary screen, counter-screen for PME1 inhibitor project, biochemical, fluorescence polarization, FP-Rh probe ABPP; Acyl-protein thioesterase 2 (Homo sapiens), O95372; recombinant LYPLA2; inhibition, % at 5.9 µM; 320,000 compounds, 0.38% hits;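 active = inhibition above the screen-wide mean plus 3 SD, limit set per campaign, cut at about 26% in these data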
MEX-5 binding: MEX-5 zinc finger RNA-binding disruptors – biochemical, C. elegans, fluorescence polarization, MLPCN library, primary screen | MEX-5/FITC-TCR2 RNA binding; active compounds read low | activity score (negative = inhibition of binding), % at 10 µM | 300,000 compounds, 0.38% hits;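 active = inhibition past about -25% in most replicates, and total fluorescence under double the plate's negative control median, limit read from the data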
PREPL inhibitor: PREPL enzyme inhibitors, primary screen, biochemical, fluorescence polarization; 320,000 compounds, 0.68% hits; recombinant PREPL, fluorescence polarization activity-based probe; Prolyl endopeptidase-like (Homo sapiens), Q4J6C6; inhibition, % at 5.96 µM; in the data active = inhibition above about 43%
PME-1 inh: PME-1 inhibitors via competitive probe labeling, primary screen, biochemical, fluorescence polarization, FP-Rh probe, HTS; Protein phosphatase methylesterase 1 (Homo sapiens), Q9Y570; recombinant PME-1; inhibition, % at 5.9 µM; 320,000 compounds, 0.53% hits; AID 2130, 2009;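 active = inhibition above the campaign mean of all compounds plus 3 SD, cut at about 26% in these data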;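 also: competitive labeling of PME-1 active site by serine hydrolase directed probe; inhibitors block probe labeling so polarization falls and inhibition rises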
Target sequence (Q9Y570 whole entry, looked up): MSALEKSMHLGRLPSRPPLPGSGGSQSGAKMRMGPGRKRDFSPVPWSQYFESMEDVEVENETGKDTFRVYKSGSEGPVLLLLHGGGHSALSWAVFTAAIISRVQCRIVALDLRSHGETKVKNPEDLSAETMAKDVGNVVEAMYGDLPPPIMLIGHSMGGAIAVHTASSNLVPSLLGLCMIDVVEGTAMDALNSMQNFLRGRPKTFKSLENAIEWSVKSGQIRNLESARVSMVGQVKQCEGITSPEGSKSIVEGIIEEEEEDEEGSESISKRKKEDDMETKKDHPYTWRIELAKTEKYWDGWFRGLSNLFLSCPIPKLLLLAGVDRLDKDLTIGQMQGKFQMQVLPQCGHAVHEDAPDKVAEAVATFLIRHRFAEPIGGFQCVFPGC
LYPLA2 confirm: LYPLA2 inhibitors, retest, confirmation, counter-screen for PME1 inhibitor project, biochemical, fluorescence polarization, FP-Rh probe ABPP; 1,100 compounds, 72% hits; inhibition, % at 5.9 µM; shares compounds with LYPLA2 inh; recombinant LYPLA2;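 active = mean inhibition across replicates above the hit cutoff set in the primary screen, cut at about 26% in these data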;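 also: blocked labeling of the enzyme by serine hydrolase FP-Rh probe lowers polarization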
LYPLA2 gel ABPP: LYPLA2 inhibitors in proteome, late-stage follow-up, gel-based competitive ABPP, fluorescence, assay provider; shares compounds with LYPLA2 inh; rhLYPLA2 in mouse brain proteome, gel ABPP FP-Rh; inhibition, % at 20 µM; 150 compounds, 30% hits; AID 652029, 2013;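 active = inhibition of LYPLA2 enzyme probe labeling above about 50%, limit read from the data; inactive = inhibition below that limit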;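 also: loss of FP-Rh probe labeling of the LYPLA2 gel band measured as band density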
Numbers stand for hits; - = inactive; ? = inconclusive; . = no result given. In the library only some 1.6% were active in any assay of this set; here they are far more common.

SMILES | Fam108B inh | LYPLA1 counter | LYPLA2 inh | MEX-5 binding | PREPL inhibitor | PME-1 inh | LYPLA2 confirm | others
COc1ccc(-n2nc(C(=O)NCC(=O)N3CCN(c4ccccc4)CC3)c3ccccc3c2=O)c(OC)c1 | - | - | - | - | - | - | .
COc1ccc(CCNC(=O)CCCOc2ccc(C)cc2)cc1OC | - | - | - | . | - | - | .
O=C(NC(NC(=O)c1c(F)cccc1F)c1ccc([N+](=O)[O-])cc1)c1c(F)cccc1F | - | - | - | - | - | - | .
N#C/C(=C\c1ccc(OCc2ccc(C(=O)O)cc2)cc1)C(=O)NCc1ccccc1 | - | - | 40 | - | - | - | 33
Nc1ccccc1C(=O)NC1CCCNC1=O (stereo not drawn) | - | - | - | - | - | - | .
COc1ccccc1NC(=O)CSc1nc2nccnc2c(=O)n1Cc1cccs1 | - | - | 27 | - | - | - | -
COc1ccccc1N(C)S(=O)(=O)c1ccc(C(=O)OCC(=O)Nc2cc(C)on2)cc1 | - | - | - | - | - | - | .
Cc1ccc(NC(=O)c2ccc(CNc3c(N4CCOCC4)c(=O)c3=O)cc2)cc1 | - | - | - | - | - | - | .
CCOc1cc(CN2CCSCC2)ccc1O | - | - | - | - | - | - | .
C#CCn1c(=NC(=O)CN2C(=O)CCC2=O)sc2cc(S(N)(=O)=O)ccc21 | - | - | 32 | - | - | - | 47
CNC(=O)c1nc(C)c(C2(C)CC(c3cccc([N+](=O)[O-])c3)=NO2)s1 (stereo not drawn) | - | - | 26.0 | - | - | - | 28.6
Cc1cc(-c2nnc(CCC(=O)N(C)Cc3ccsc3)o2)no1 | - | - | - | - | - | - | .
CCOC(=O)N1CCN(C(c2ccc(C(C)C)cc2)c2sc3nc(C)nn3c2O)CC1 (stereo not drawn) | - | - | 69 | - | - | - | 67
Cc1cc(=O)oc2cc(Oc3ccc([N+](=O)[O-])cc3[N+](=O)[O-])ccc12 | - | - | 36.5 | - | - | - | 40.5
Cc1cccc(N2CCN(S(=O)(=O)c3cc(-c4cc(C)no4)ccc3C)CC2C)c1 (stereo not drawn) | - | - | - | - | - | - | .
COc1cc(C(=O)c2ccccc2Cl)c([N+](=O)[O-])cc1OC | - | - | - | - | - | - | .
CC(C)Oc1ccc(CNC(=O)CCC(=O)N2CC(C)Sc3ccccc32)cc1 (stereo not drawn) | - | - | - | - | - | - | .
Cc1cc(C(=O)OCC(=O)NC(C)C)c2ccccc2n1 | - | - | - | - | - | - | .
COc1ccc(-c2cc(C)no2)cc1S(=O)(=O)N1CCN(c2cccc(C)c2)C(C)C1 (stereo not drawn) | - | - | 32 | - | - | - | 31
COc1cc(/C=N/NC(=O)C(NC(=O)c2ccccc2)c2n[nH]c(=O)c3ccccc23)ccc1OCC(N)=O (stereo not drawn) | - | - | 78 | - | - | - | 74
COc1ccccc1N1CCN(S(=O)(=O)c2ccc(Cl)s2)CC1 | - | - | - | - | - | - | .
COc1ccc(/C=N/N2CCN(Cc3ccc(C)cc3)CC2)cc1Br | - | - | 26 | - | - | - | -
N#C/C(=C\c1ccc(N2CCOCC2)o1)c1nc2ccccc2[nH]1 | - | - | - | ? | - | - | .
COc1cc(CC(=O)Nc2sccc2C(N)=O)cc(OC)c1OC | - | - | - | - | - | - | .
COc1ccc(-n2c(COc3ccc(Cl)cc3)nnc2SCc2ccc(C#N)cc2)cc1 | - | - | - | - | - | - | .
SMILES | Fam108B inh | LYPLA1 counter | LYPLA2 inh | MEX-5 binding | PREPL inhibitor | PME-1 inh | LYPLA2 confirm | others
NC1=C(Br)C(=O)c2ccccc2C1=O | - | - | - | - | - | - | .
O=[N+]([O-])c1ccccc1-c1nc(-c2ccc(Br)o2)no1 | - | - | 32 | - | - | - | 29
CCN(CC(=O)Nc1c(F)cccc1F)C(=O)CSCC(=O)Nc1cc(C)on1 | - | - | - | - | - | - | .
O=C(O)c1ccc(Nc2cc(Cl)c3nonc3c2[N+](=O)[O-])cc1 | - | - | - | - | - | - | .
COc1ccc(N2CCN(C(=O)c3cc4cc(Cl)ccc4[nH]3)CC2)cc1 | - | - | 36.7 | - | - | - | 49.8
COc1ccc(N2C(=O)C(Cl)=C(Nc3ccccc3OC)C2=O)cc1 | - | - | - | - | - | - | .
CCCC(=O)Nc1ccc(NC(=S)NC(=O)c2ccccc2[N+](=O)[O-])cc1 | - | - | 30 | - | - | - | 31
COc1cc(/C=C(/C#N)c2ccc(F)cc2)ccc1Oc1ccc([N+](=O)[O-])cn1 | - | - | 47 | - | - | - | 51 | LYPLA2 gel ABPP=-
CN(Cc1nc(-c2ccc(Cl)cc2)no1)C(=O)c1ccc2c(c1)OCO2 | - | - | 33.8 | - | - | - | 34.5
Cc1ccc2nc(NCc3ccco3)c(C=NCc3ccco3)c(=O)n2c1 | - | - | 32 | - | - | - | -
COc1ccc2c(c1OC)C(=O)OC2C1c2c(cc3c(c2OC)OCO3)CCN1C (stereo not drawn) | - | - | - | - | - | - | .
c1ccc(-c2nnc(-c3ccccn3)c(-c3ccccn3)n2)nc1 | - | - | - | - | - | - | .
COc1ccc(/C=N/n2cnnc2)cc1COc1ccccn1 | - | - | - | - | - | - | .
O=C(COc1ccc(S(=O)(=O)NCc2ccccc2)cc1Cl)NCc1ccncc1 | - | - | 41 | - | - | - | 46
O=C(O)CN1C(=O)/C(=C\c2cc(Br)ccc2OCc2ccc(F)cc2)SC1=S | - | - | 41.4 | - | - | - | 43.6
O=C1COc2ccc(C(=O)COC(=O)c3ccc(Cl)cc3[N+](=O)[O-])cc2N1 | - | - | 27 | - | - | - | 33
COc1cc(/C=N\NC(=O)c2ccccc2F)ccc1Oc1ccc([N+](=O)[O-])cn1 | - | - | 31 | - | - | - | -
CCOc1ccc(NC(=S)NS(=O)(=O)c2cc(Br)ccc2OCC)cc1 | - | - | - | - | - | - | .
O=C(NC(=S)N1CCN(c2ccc([N+](=O)[O-])cc2)CC1)c1ccccc1Cl | - | - | - | - | - | - | .
CC(C)c1ccc(NC2=NCC(=O)N2Cc2cccs2)cc1 | - | - | 34 | - | - | - | 26
Cc1c(-c2csc(N)n2)cnn1C | - | - | - | - | - | - | .
